HT1080-NT tox: kills 2HG-producing HT-1080-NT fibrosarcoma cells. HT-1080-NT fibrosarcoma viability, CellTiter-Glo ATP luminescence, 48 h. Potency, µM (top dose mostly 46.1 µM), actives largely listed as cytotoxic. 1.6% of 360,000 active;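 also: NT is the 2HG producing partner of a matched IDH1 knockdown line; nearly all actives have a fitted effect of over 55% in size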
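Compounds were tested in concentration-response format on HT-1080-NT cells for 48 hours at 37 degrees C. Cell viability came from CellTiter-Glo luminescence; curves were classified by r2, response magnitude and activity.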
KB-V1 MDR tox: KB-V1 MDR subline cytotoxicity; Potency, µM (series often up to 46.1 µM), most hits filed as cytotoxic; 3.4% of 400,000 active; KB-V1 MDR cells viability, CellTiter-Glo, 72 h; also: nearly all actives have a fitted effect of over 60% in size
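Following 72 h at 37 degrees C with compound, KB-V1 cell viability was read by CellTiter-Glo luminescence, medium being phenol-red-free DMEM plus 10% FBS; concentration-response parameters came from normalized, curve-fitted qHTS data.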
HT1080 IDH1KD tx: toxicity to HT-1080 IDH1 knockdown cells (counter line). HT-1080 IDH1 knockdown viability, ATP luminescence, 48 h. Potency, µM (highest dose often 46.1 µM), hits mostly cytotoxic. 2% of 360,000 active. AID 686971
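Viability of IDH1-knockdown HT-1080 fibrosarcoma cells was assessed by CellTiter-Glo after 48 h at 37 °C with titrated compound; concentration-effect curves were classified by fit quality and response size.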
KB-3-1 tox: KB-3-1 parental cell cytotoxicity. Potency, µM (highest dose often 46.1 µM), most hits filed as cytotoxic. 1.4% of 400,000 active. KB-3-1 viability, CellTiter-Glo ATP luminescence, 72 h; also: nearly all actives have a fitted effect of over 60% in size
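Parental KB-3-1 viability, qHTS format: 72 h compound exposure, 37 °C; CellTiter-Glo; media-only wells and DMSO plates as controls; concentration-effect fits on corrected data.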
A number is an active result; i = inactive; ? = inconclusive; nt = no result given; [ ] = remark or other dose. In the library only some 5.7% were active in any assay of this set; here they are far more common. Calls follow the shape of the dose curve; as a rule, active = well fitted curve in the direction sought with a large enough effect; inconclusive = small, poorly fitted or top-dose-only effect, or another doubt; inactive = no such curve, though single readings can be large; an effect the other way counts as inactive or inconclusive.

SMILES	HT1080-NT tox	KB-V1 MDR tox	HT1080 IDH1KD tx	KB-3-1 tox
C=C1C=C(C)n2ncc(C(=O)Nc3ccccc3C(=O)OC)c2N1	nt	i	nt	?
O=C(CCN1CCN(c2ccccc2)CC1)NNC(=O)c1cccc2ccccc12	i	18µM	i	i
CCOC(=O)c1cccc(NS(=O)(=O)c2cc(Br)cc3c2N(C(=O)C2CC2)CC3)c1	nt	i	nt	21µM
Cc1ccccc1-n1nc2c(c1NC(=O)c1c(-c3ccccc3Cl)noc1C)CS(=O)(=O)C2	i	8.2µM	i	i
COC(=O)c1ccc(C)c(NC(=O)c2ccc(CN3CCc4ccccc4C3)cc2)c1	i	i	i	i
COc1ccc(CNc2nc3ccccc3s2)cc1OC	i	i	?	i
Cc1ccc2c(c1)-c1nc(-c3ccc4c(c3)NC(=O)CO4)cc(-c3ccc(Cl)cc3)c1CO2	nt	i	nt	i
CCS(=O)(=O)c1ccc2oc(SCC(=O)NC34CC5CC(CC(C5)C3)C4)nc2c1	i	14.6µM	i	i
Cc1cc(NC(=O)CCCn2c(C)c3cnn(-c4ccccc4)c(=O)c3c2C)ccc1Br	nt	i	nt	i
O=S(=O)(c1ccc(C(F)(F)F)cc1)N1CCN(c2nc(-c3cccs3)nc3ccccc23)CC1	i	nt	i	nt
CC(=O)Nc1c(C(=O)Nc2cccc(C)c2)nnn1-c1ccc(C)cc1	nt	i	nt	i
CCCN(C(=O)c1coc(=O)c2ccccc12)c1ccccc1C	nt	i	nt	i
Cc1nc2nc(NC(=O)CC(C)C)[nH]n2c(=O)c1Cc1ccccc1	nt	i	nt	i
COc1cc(/C=C/C(=O)Nc2nc3ccc(S(=O)(=O)N(C)C)cc3s2)cc(OC)c1OC	?	i	6.5µM	?
Cc1cc(C)cc(-n2c(C)cc(/C=C3\C(=N)N4N=C(CC(C)C)SC4=NC3=O)c2C)c1	i	21µM	i	?
Cc1cccc(Cn2cnc3c(cnn3-c3ccc(Cl)cc3)c2=O)c1	nt	i	nt	i
CN(Cc1ccc2c(c1)OCCO2)C(=O)CN1C(=O)NC2(CCCCC2)C1=O	i	i	i	i
CCn1c(=O)c(C(=O)Nc2ncccc2C)c(O)c2ccccc21	i	4.6µM	i	?
CN(C(=O)COC(=O)c1c2c(nc3ccccc13)/C(=C/c1cccc([N+](=O)[O-])c1)CCC2)C1CCS(=O)(=O)C1 (configuration not stated)	?	?	5.8µM	5.8µM
Cc1cc(C)cc(S(=O)(=O)N2CCN(c3nc(-c4cccs4)nc4ccccc34)CC2)c1	i	nt	i	nt
CCCC[n+]1c(C)ccc2ccccc21	nt	i	nt	?
Cc1ccc2cc(CN(Cc3ccco3)C(=O)C3CCCCC3)c(=O)[nH]c2c1C	i	i	i	i
O=C1N(Cc2cccc(C(F)(F)F)c2)c2ccccc2S(=O)(=O)N1c1cccc(Cl)c1	nt	?	nt	i
Cc1nc(Nc2ccncc2)c2oc3ccccc3c2n1	i[9.24 µM]	i	13µM	?
CC(C)[C@@H](NC(=O)OC(C)(C)C)c1cc(C(=O)c2c(-c3ccccc3)[nH]c3ccccc23)c(N)s1	?	23µM	?	?
SMILES	HT1080-NT tox	KB-V1 MDR tox	HT1080 IDH1KD tx	KB-3-1 tox
COc1ccc(NC(=O)C(C)SCc2ccccc2)cc1OC (configuration not stated)	i	23µM	i	i
CCOc1ccccc1NC(=O)CSc1ccc2nc(-c3ccccc3)cn2n1	nt	i	nt	i
CN(C)c1ccc(C=c2c3ccccc3n3c2cc(-c2ccccc2)[n+]3C)cc1	?	16µM	21µM	?
COC(=O)c1sc2cccc(F)c2c1S(=O)(=O)Nc1ccc(N(C)C)cc1	nt	i	nt	i
Cc1cc(C)c2c3c(sc2n1)C(=O)N(c1ccccc1)CC(=O)N3	i	i	i	?
O=C1c2ccccc2C(=O)c2c1oc(C(F)(F)F)c2C(=O)c1ccccc1	?	7.3µM	23µM	4.6µM
COCCNc1nc(NCc2ccc(C)cc2C)c2sccc2n1	i	i	i	i
CCc1nnc(NC(=O)CSc2nccn2Cc2ccc(F)cc2)s1	nt	i	nt	i
COc1ccc(C(=O)c2cnc3ccccc3c2-c2ccccc2)cc1	i	18µM	i	23µM
CCN(CC(=O)NCc1ccc(F)cc1)C(=O)/C=C/c1ccc(OC)c(S(=O)(=O)NC(C)C)c1	4.1µM	i	?	2.6µM
COCCCNC(=O)c1cccc(NC(=O)c2ccccc2)c1	i	?	?	i
COC(=O)c1c(Oc2ccc(OC)cc2)nnc(-c2ccccc2)c1-c1ccccc1	nt	i	nt	i
CCOC(=O)CN1C(=O)S/C(=C/c2ccc(O)c([N+](=O)[O-])c2)C1=O	18µM	?	i	?
CN=c1sc2ccccc2n1CC(O)COc1ccccc1 (configuration not stated)	i	15µM	i	i
COc1ccc(-c2coc3c(C(=O)NCC(C)C)cccc23)c(C)c1	?	15µM	?	?
O=c1cc(NS(=O)(=O)c2ccccc2)nc(SCc2ccc(Cl)cc2)[nH]1	i	16µM	i	i
Cc1c(Cl)cccc1-c1ccc(/C=N/n2cnnc2)o1	i	2.9µM	i	?
CCC(=O)N1CCN(c2ccc(NC(=O)c3ccc([N+](=O)[O-])o3)cc2Cl)CC1	12µM	i	7.3µM	?
Cc1c(C)n(Cc2ccccc2)c2ccc(C(=O)NCCc3ccccc3Cl)cc12	nt	i	nt	i
CCSc1nsc(NC(=O)Nc2ccc(F)cc2F)n1	?	15µM	i	?
CC(C)(C)C(=O)Nc1nc(-c2ccccc2)ns1	i	15µM	i	?
Cc1ccc(C(=O)OCC(=O)NC2CCCCCC2)c(C)c1	i	i	i	i
CCCn1c2ccccc2c2cnn(CC(=O)NCC3CCN(Cc4ccc(F)cc4)CC3)c(=O)c21	nt	i	nt	i
COc1ccc(OC(C)C(=O)Nc2cccc([N+](=O)[O-])c2)cc1 (configuration not stated)	i	16µM	i	i
O=C(COc1ccccc1Cl)NCCCNC(=O)c1cccnc1	26µM	i	?	i
SMILES	HT1080-NT tox	KB-V1 MDR tox	HT1080 IDH1KD tx	KB-3-1 tox
O=c1[nH]c(=S)ccn1C1OC(CO)C(O)C1O (configuration not stated)	?	?	i	9.2µM
Cc1cccc(NC(=O)c2cc3n(n2)C(C(F)(F)F)CC(c2ccc4c(c2)OCO4)N3)c1 (configuration not stated)	?	12µM	?	i
Cn1c(SCC(=O)NCc2ccco2)nnc1-c1cccc(NC(=O)c2ccccc2)c1	nt	i	nt	i
CSc1ccccc1NC(=O)Nc1cccc(Cl)c1	i	16.4µM	i	?
Cc1cccc(-c2ocnc2C(=O)Nc2ccccc2NC(=O)c2ccccn2)c1	18µM	?	?	i
COC(=O)C[C@@H]1OC[C@H](C(C)C)N1S(=O)(=O)c1ccc(C)cc1	i	i	i	i
C=CC[C@@H](CC(=O)N[C@@H](CO)Cc1ccccc1)C(=O)NC[C@H](OC(=O)[C@@H](CC=C)Cc1ccc(F)cc1)c1ccccc1	?	i	23.1µM	?
Cc1cccc(OC(C)C(=O)N(Cc2cccs2)C2CCS(=O)(=O)C2)c1C (configuration not stated)	i	5.8µM	i	i
CCCCSc1nnc2n(-c3ccc(OC)cc3)c(=O)c3c4c(sc3n12)COC(C(C)C)C4 (configuration not stated)	nt	i	nt	i
CCOc1ccc(C2=Nn3c(CC)nnc3SC2)cc1	i	i	i	i

Bioassay records (PubChem)
